From PubChem BioAssay
The source made the active and inactive calls.

Key:
[1] = tested on: PRMT1 (protein arginine N-methyltransferase 1); assay: PRMT1 binders on small-molecule microarrays, primary screen, biochemical, small-molecule microarray, 635 nm fluorescence (AID 1088); settings: small-molecule microarray binding, higher = more signal;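 further: binding of Prmt1 protein to compounds spotted on small-molecule microarray slides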
[2] = yeast growth modulation, basal conditions, primary screen, YJM789 clinical isolate, OD600, 24 h (AID 1089);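 further: growth of clinical yeast isolate S. cerevisiae YJM 789 seeded 1000 cells per well; test concentration not given here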; settings: S. cerevisiae YJM789 growth, higher = more signal, called active from +8 up or from −8 down
[3] = fission yeast growth modulation, primary screen, strain 972, OD600, 24 h, no modulator (AID 1090);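 further: basal condition with compound alone and no growth modifier present; test concentration not given here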; settings: S. pombe 972 growth, higher = more signal, called active from +8 up or from −8 down
[4] = S. cerevisiae growth modulation with rapamycin, primary screen, strain BY4716, OD600, 96 h (AID 1091); settings: higher = more signal, called active from +8 up or from −8 down; further: test concentration not given here
[5] = biological target: Torsin-1A-interacting protein 2 (Homo sapiens) (UniProt Q8NFQ8); assay: LULL1 binders on small-molecule microarray, primary screen, cell lysate, human LULL1 lysate, 635/667 nm fluorescence (AID 1092); settings: hLULL1 lysate binding, 635 nm fluorescence, higher = more signal;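 further: probe is lysate of COS7 cells overexpressing human LULL1; score merges per-feature 667 nm fluorescence with signal-to-noise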
[6] = E. coli growth modulation, two-sided OD650, primary screen, E. coli filamentation project, strain DRC41, 24 h (AID 1093); settings: OD650, 24 h, higher = more signal, called active from +8 up or from −8 down;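 further: MC1000 strain lacking acrAB efflux and sulA so SOS filamentation is blocked; test concentration not given here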
[7] = small-molecule microarray binders of probe aLefty2, primary screen, biochemical, biotinylated probe, 635/667 nm fluorescence (AID 1094); settings: higher = more signal;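 further: score merges spot fluorescence near 667 nm with spot signal-to-noise ratio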
[8] = tested on: Noggin (protein binding on small-molecule microarray); assay: Noggin binders on small-molecule microarray, primary screen, biochemical, 635/667 nm fluorescence (AID 1095); settings: 635 nm fluorescence, higher = more signal;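 further: score merges 667 nm feature fluorescence with signal to noise over triplicate slides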
[9] = biological target: Neurogenic locus notch homolog protein 3 (Homo sapiens) (UniProt Q9UM47); assay: NOTCH3 binders on small-molecule microarray, primary screen, biochemical, 635/667 nm fluorescence (AID 1096); settings: NOTCH3 binding, 635 nm fluorescence, higher = more signal
[10] = small-molecule microarray binders of probe aEGFR, primary screen, biochemical, biotinylated probe, 635/667 nm fluorescence (AID 1097); settings: higher = more signal;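 further: probe is a biotinylated anti-EGFR antibody binding compounds printed on slides; score combines fluorescence near 667 nm and signal to noise of each spot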
[11] = tested on: Plasmodium falciparum Sir2 (PF13_0152, Sir2A); assay: pfSir2 binders on small-molecule microarrays, primary screen, biochemical, small-molecule microarray, 635 nm fluorescence (AID 1098); settings: small-molecule microarray binding, fluorescence 635 nm; higher = more signal;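 further: score merges spot fluorescence intensity with its signal-to-noise ratio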
[12] = small-molecule microarray binders of probe aDKK1, primary screen, biochemical, biotinylated probe, 635/667 nm fluorescence (AID 1099); settings: higher = more signal;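 further: score merges 667nm spot fluorescence with signal to noise across triplicate slides; reference of the scale not given here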
[13] = small-molecule microarray binders of probe aCHRDL2, primary screen, biochemical, biotinylated probe, 635/667 nm fluorescence (AID 1100); settings: higher = more signal
[14] = splicing luciferase reporter signal modulators, primary screen, spliceosome inhibition project, cell-based, HEK293, splice +/- reporter (AID 1101); settings: luminescence, 24 h, higher = more signal, called active from +8 up or from −8 down;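 further: HEK293 cells carrying a splicing-competent luciferase reporter gene; test concentration not given here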
[15] = biological target: Fibroblast growth factor 10 (Homo sapiens) (UniProt O15520); assay: FGF10 binders on small-molecule microarrays, primary screen, biochemical, small-molecule microarray, 635 nm fluorescence (AID 1102); settings: FGF10 binding, fluorescence 635 nm, higher = more signal
[16] = tested on: glycogen synthase kinase-3 (GSK3A per assay name; protocol says GSK3B); assay: GSK3 binders on small-molecule microarrays, primary screen, biochemical, small-molecule microarray, 635 nm fluorescence, GSK3A (AID 1103); settings: small-molecule microarray binding, fluorescence 635 nm; higher = more signal; further: the record names both GSK3A and GSK3B
[17] = biological target: Epidermal growth factor receptor (Homo sapiens) (UniProt P00533); assay: EGFR binders on small-molecule microarrays, primary screen, biochemical, small-molecule microarray, 635 nm fluorescence (AID 1104); settings: EGFR binding, higher = more signal;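 further: score merges 667 nm emission intensity with spot signal to noise over triplicate slides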
[18] = biological target: Follistatin-related protein 3 (Homo sapiens) (UniProt O95633); assay: FSTL3 binders on small-molecule microarrays, primary screen, biochemical, small-molecule microarray, 635 nm fluorescence (AID 1105); settings: FSTL3 binding, higher = more signal;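 further: score merges emission near 667 nm and signal to noise per printed spot across three slides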
[19] = biological target: Dickkopf-related protein 1 (Homo sapiens) (UniProt O94907); assay: DKK1 binders on small-molecule microarrays, primary screen, biochemical, small-molecule microarray, 635 nm fluorescence scan (AID 1106); settings: DKK1 binding, higher = more signal;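 further: score merges emission near 667 nm with signal to noise over three replicate slides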
[20] = tested on: Inhibin beta A chain (activin A); assay: INHBA (activin A) binders on microarrays, primary screen, biochemical, small-molecule microarray, 635 nm fluorescence scan (AID 1107); settings: small-molecule microarray binding, higher = more signal;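 further: mouse activin A protein probed at 4.33 µg/mL on printed slides; score merges bound-protein fluorescence near 667 nm with spot signal-to-noise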

Sequence of Neurogenic locus notch homolog protein 3 (Homo sapiens) (Q9UM47 whole entry, looked up): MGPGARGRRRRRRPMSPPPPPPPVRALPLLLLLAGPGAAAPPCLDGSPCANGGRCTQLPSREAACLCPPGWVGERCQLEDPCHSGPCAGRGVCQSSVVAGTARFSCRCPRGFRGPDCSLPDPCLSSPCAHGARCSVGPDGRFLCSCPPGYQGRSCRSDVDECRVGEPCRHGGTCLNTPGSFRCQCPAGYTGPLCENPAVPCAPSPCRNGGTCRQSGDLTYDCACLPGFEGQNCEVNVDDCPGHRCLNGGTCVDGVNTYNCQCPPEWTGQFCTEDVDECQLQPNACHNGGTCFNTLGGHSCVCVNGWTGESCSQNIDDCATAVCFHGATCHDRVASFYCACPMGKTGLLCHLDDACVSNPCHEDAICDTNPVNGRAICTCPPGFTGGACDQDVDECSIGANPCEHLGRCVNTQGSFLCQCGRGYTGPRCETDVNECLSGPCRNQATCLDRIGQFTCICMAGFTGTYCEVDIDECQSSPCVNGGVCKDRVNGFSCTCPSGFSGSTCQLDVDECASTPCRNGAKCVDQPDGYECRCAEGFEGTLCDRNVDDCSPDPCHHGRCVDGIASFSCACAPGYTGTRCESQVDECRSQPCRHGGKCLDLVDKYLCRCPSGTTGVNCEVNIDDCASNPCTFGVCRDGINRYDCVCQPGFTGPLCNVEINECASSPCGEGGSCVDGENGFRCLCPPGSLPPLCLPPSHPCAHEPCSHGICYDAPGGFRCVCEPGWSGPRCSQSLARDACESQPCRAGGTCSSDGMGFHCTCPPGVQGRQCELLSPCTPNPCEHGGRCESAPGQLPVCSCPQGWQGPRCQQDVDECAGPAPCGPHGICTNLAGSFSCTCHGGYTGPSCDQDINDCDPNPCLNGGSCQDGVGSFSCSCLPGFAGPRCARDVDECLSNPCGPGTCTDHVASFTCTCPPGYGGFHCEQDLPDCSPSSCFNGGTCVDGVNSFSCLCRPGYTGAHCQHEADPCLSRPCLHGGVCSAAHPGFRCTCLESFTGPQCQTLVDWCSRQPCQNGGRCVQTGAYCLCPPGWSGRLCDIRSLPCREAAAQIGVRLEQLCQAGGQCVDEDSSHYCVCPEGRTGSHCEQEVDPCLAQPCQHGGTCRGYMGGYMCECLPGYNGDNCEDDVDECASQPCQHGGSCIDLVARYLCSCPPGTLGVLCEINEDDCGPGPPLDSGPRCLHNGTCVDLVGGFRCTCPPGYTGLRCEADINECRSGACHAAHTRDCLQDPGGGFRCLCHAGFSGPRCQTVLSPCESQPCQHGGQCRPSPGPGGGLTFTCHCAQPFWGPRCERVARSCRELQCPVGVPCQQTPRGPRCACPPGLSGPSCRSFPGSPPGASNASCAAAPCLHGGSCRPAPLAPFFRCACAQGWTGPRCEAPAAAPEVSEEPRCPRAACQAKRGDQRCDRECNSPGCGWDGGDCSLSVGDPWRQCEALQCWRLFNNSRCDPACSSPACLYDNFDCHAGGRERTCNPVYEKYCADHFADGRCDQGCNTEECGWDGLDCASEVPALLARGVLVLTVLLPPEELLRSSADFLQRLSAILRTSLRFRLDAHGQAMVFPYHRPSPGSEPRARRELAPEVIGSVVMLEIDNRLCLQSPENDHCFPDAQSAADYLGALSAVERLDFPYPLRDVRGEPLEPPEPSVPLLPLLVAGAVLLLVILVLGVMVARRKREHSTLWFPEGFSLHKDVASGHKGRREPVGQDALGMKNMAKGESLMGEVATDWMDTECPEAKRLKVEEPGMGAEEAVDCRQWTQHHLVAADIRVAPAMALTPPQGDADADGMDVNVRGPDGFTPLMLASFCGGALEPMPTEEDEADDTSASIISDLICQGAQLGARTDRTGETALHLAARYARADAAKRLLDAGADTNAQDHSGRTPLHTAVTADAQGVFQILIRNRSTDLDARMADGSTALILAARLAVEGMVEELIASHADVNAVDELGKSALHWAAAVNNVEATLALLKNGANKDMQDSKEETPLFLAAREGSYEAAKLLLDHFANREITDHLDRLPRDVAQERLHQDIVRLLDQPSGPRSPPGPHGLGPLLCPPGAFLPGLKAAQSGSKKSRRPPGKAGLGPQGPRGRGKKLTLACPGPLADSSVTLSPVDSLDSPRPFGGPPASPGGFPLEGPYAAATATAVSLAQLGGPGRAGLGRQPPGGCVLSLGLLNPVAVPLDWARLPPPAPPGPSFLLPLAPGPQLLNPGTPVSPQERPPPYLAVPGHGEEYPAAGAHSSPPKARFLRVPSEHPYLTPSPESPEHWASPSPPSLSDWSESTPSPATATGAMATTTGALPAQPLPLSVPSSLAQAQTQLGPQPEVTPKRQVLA
Sequence of Follistatin-related protein 3 (Homo sapiens) (O95633 whole entry, looked up): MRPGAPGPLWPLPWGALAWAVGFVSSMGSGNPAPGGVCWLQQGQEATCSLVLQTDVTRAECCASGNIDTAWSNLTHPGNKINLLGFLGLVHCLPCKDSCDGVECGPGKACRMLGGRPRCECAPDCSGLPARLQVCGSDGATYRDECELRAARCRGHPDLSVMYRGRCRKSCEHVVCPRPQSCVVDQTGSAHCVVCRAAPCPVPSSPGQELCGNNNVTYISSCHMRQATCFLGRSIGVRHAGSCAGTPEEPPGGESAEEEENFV
Sequence of Epidermal growth factor receptor (Homo sapiens) (P00533 whole entry, looked up): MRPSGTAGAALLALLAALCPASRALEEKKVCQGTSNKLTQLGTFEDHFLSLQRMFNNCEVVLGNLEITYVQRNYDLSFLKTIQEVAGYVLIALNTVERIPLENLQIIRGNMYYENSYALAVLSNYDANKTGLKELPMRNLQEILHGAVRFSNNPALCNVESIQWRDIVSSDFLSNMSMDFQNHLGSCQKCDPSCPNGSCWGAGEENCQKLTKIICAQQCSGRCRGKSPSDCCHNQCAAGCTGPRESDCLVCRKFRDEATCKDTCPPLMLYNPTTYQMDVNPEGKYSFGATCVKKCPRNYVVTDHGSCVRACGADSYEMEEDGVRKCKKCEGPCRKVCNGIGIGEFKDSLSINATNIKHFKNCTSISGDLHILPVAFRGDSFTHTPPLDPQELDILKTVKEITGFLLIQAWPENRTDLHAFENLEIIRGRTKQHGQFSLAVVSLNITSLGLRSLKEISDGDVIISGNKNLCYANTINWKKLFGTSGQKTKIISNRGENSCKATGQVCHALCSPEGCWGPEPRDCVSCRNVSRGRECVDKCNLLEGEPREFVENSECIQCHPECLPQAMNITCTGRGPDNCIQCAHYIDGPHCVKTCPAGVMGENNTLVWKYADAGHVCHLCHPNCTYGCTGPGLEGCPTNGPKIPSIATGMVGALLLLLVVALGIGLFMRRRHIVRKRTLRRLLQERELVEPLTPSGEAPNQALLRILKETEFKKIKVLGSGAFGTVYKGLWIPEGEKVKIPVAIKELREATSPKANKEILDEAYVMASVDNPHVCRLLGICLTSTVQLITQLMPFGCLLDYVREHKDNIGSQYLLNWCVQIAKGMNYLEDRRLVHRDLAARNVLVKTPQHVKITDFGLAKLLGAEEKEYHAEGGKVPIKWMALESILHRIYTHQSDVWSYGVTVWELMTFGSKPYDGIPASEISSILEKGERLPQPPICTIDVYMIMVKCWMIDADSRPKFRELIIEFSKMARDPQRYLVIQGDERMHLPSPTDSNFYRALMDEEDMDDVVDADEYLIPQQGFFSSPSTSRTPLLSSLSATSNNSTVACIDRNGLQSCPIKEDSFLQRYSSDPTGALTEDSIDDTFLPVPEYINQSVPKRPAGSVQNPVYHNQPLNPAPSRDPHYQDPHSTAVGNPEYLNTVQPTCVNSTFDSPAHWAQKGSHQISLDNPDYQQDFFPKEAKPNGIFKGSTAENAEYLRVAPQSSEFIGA
Sequence of Fibroblast growth factor 10 (Homo sapiens) (O15520 whole entry, looked up): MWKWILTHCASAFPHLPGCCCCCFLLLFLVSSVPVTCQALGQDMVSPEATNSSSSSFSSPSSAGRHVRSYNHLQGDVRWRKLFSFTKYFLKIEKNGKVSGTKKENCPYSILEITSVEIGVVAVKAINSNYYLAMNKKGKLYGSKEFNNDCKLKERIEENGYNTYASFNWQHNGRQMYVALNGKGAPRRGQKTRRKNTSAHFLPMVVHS
Sequence of Dickkopf-related protein 1 (Homo sapiens) (O94907 whole entry, looked up): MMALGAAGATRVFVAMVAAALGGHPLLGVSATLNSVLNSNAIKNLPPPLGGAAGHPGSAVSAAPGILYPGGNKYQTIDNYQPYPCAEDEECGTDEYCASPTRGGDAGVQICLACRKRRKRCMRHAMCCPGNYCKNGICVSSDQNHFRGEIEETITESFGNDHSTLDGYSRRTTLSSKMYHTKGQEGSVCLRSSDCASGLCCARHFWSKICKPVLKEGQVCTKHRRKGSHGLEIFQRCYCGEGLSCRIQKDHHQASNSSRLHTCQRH
Sequence of Torsin-1A-interacting protein 2 (Homo sapiens) (Q8NFQ8 whole entry, looked up): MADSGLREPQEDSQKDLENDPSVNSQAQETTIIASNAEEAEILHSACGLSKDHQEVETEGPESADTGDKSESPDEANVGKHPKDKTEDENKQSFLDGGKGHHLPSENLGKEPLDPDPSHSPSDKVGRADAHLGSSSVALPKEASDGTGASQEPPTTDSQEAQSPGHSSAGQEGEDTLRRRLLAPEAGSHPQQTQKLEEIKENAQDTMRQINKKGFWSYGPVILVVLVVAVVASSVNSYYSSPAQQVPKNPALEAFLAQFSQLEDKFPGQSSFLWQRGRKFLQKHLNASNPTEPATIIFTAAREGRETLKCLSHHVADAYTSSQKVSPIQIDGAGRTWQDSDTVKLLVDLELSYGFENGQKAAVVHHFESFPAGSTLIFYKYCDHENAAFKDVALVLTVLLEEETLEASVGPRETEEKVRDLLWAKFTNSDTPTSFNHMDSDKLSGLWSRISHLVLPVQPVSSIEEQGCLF

SMILES	composite z-score [1]	z-score [2]	z-score [3]	z-score [4]	composite z-score [5]	z-score [6]	composite z-score [7]	composite z-score [8]	composite z-score [9]	composite z-score [10]	composite z-score [11]	composite z-score [12]	composite z-score [13]	z-score [14]	composite z-score [15]	composite z-score [16]	composite z-score [17]	composite z-score [18]	composite z-score [19]	composite z-score [20]
CCOc1cc(C(O)C2C=CC3C(=O)N(c4ccccc4)C(=O)C3N2Nc2ccccc2)ccc1O (stereo not given)	0.408	0.881 (inactive)	-0.692 (inactive)	1.2 (inactive)	3.52	0.374 (inactive)	-0.0371	-0.419	0.498	0.0192	0.716	-0.0126	0.834	0.608 (inactive)	0.671	0.0622	-0.114	0.128	-0.832	0.829
COc1ccc(C(=O)O[C@H]2CC[C@]3(C)C4=C(CCC3C2(C)C)[C@]2(C)CC[C@H]([C@H](C)CCCC(C)C)[C@@]2(C)CC4)cc1 (stereo not given in full)	0.193	-0.292 (inactive)	-1.52 (inactive)	-0.262 (inactive)	-0.445	1.71 (inactive)	-0.0561	0.546	0.947	-0.0828	0.0931	-0.287	-0.384	-0.968 (inactive)	0.205	0.751	0.302	0.561	0.458	0.225
COc1ccc([Si](C)(C)[C@H]2[C@H](CC(=O)N3CCC[C@H]3CO)O[C@@]3(C(=O)N(Cc4cccc(N5C(=O)c6cccc7cccc5c67)c4)c4ccccc43)[C@@H]2C)cc1	1.56	-0.0977 (inactive)	0.696 (inactive)	-0.15 (inactive)	2.08	-0.0831 (inactive)	0.031	1.57	1.05	-0.0549	1.45	-0.109	-0.098	0.685 (inactive)	1.29	0.483	0.761	1.25	0.892	0.459
OC([C@@H]1CC(c2ccccc2)=NO1)[C@H]1CC(c2ccccc2)=NO1 (stereo not given in full)	-0.629	0.784 (inactive)	-0.786 (inactive)	1.55 (inactive)	0.299	2.52 (inactive)	-0.0748	0.281	-0.158	0.0655	-0.345	-0.29	-0.136	-0.247 (inactive)	0.0725	-0.453	-0.29	0.031	0.446	0.672
CCCC[C@H]1OB(O)C[C@H]2C1=C(COc1ccccc1)C[C@H]1C(=O)N(C)C(=O)[C@H]12	-0.0361	-0.454 (inactive)	-1.03 (inactive)	-0.861 (inactive)	0.265	-0.632 (inactive)	0.0784	0.231	0.187	-0.0714	-0.328	0.0763	-0.442	0.377 (inactive)	0.429	-0.0785	0.447	0.43	0.439	0.741
CC1CC/C=C\[C@H]2OC34C=CCN(Cn5nnc6ccccc65)C(=O)[C@H]3N(C(CO)C(C)C)C(=O)[C@@H]4C2C(=O)O1 (stereo not given in full)	1.34	-0.973 (inactive)	-1.02 (inactive)	-0.931 (inactive)	3.28	0.309 (inactive)	0.0723	-0.772	0.113	-0.0987	0.868	-0.165	0.547	0.209 (inactive)	-0.103	-0.108	-0.675	-0.551	-0.877	0.459
C=CCC(OC(C)=O)[C@@H]1[C@@H](N(Cc2ccc(-c3cccc(C(F)(F)F)c3)o2)C(=O)Cc2ccc(F)cc2)c2cc(OCCCO)ccc2N1C(=O)Cc1ccc(OC)cc1 (stereo not given in full)	-2.39	-0.973 (inactive)	0.0138 (inactive)	-0.982 (inactive)	-2.02	-0.0261 (inactive)	0.454	-0.137	-1.08	-0.195	-0.0392	-0.264	0.385	-1.59 (inactive)	-0.0139	-2.4	-0.983	-0.106	-0.731	0.898
COc1ccc(C(O)C2C=CC3C(=O)NC(=O)C3N2Nc2ccccn2)cc1 (stereo not given)	0.425	0.181 (inactive)	0.312 (inactive)	0.359 (inactive)	0.665	-0.434 (inactive)	0.251	0.195	0.49	0.164	0.948	0.422	0.267	0.706 (inactive)	0.257	-0.0877	0.686	0.304	0.645	0.371
C=CCN1C(=O)[C@]2(O[C@H](CCO)[C@@H]([Si](C)(C)c3ccc(OC)cc3)[C@@H]2C)c2cc(N3CCCCC3=O)ccc21	1.54	-0.242 (inactive)	0.413 (inactive)	2.23 (inactive)	2.37	1.27 (inactive)	-0.106	1.06	1.14	0.048	0.914	0.0375	0.0217	-1.69 (inactive)	0.849	0.549	0.286	0.918	0.147	0.247
CC(C)C[C@@H]1NC(=O)[C@@H]2C[C@H](C(=O)NCCCCCN)[C@H](c3cccc(OCCO)c3)N2C1=O	1.3	-4.39 (inactive)	-0.894 (inactive)	-1.13 (inactive)	2.73	0.758 (inactive)	0.215	0.359	0.244	-0.0549	1.44	-0.0704	0.527	-1.08 (inactive)	0.272	0.685	-0.26	0.627	0.387	0.842
COCCOC(=O)N1C(=O)[C@@]2(c3cc(C#Cc4ccc(OC)cc4)ccc31)[C@H](c1ccccc1OCCO)N1[C@H](c3ccccc3)[C@H](c3ccccc3)OC(=O)[C@H]1[C@@H]2C(=O)N1CCN(c2ncccn2)CC1	1.35	3.34 (inactive)	1.95 (inactive)	7.23 (inactive)	2.22	0.579 (inactive)	-0.115	0.936	0.836	-0.058	0.864	-0.0148	0.116	-0.0173 (inactive)	0.743	0.806	0.339	0.369	0.27	0.345
COCCOC(=O)N1C(=O)[C@@]2(c3cc(C#CCCO)ccc31)[C@H](C(=O)N1CCc3cc(OC)c(OC)cc3C1)[C@H]1C(=O)O[C@H](c3ccccc3)[C@H](c3ccccc3)N1[C@@H]2c1ccc(O)cc1	1.54	1.42 (inactive)	0.0725 (inactive)	1.8 (inactive)	2.55	0.199 (inactive)	0.0262	1.07	1.08	-0.0191	1.58	0.0869	0.43	-0.341 (inactive)	1.06	1.29	0.413	0.81	0.547	-0.132
